Experimental data taken from PubChem BioAssay AID1159580 (chemical genetic matrix, 2015).
Several values for one entry are separate records, joined by “and”; a condition that tells them apart may be missing. Identical values can stand only once. Hit rate of the full screen: of about 5,500 compounds, about 2,000 (36%) were called active. About 18% were inconclusive and are not listed. Cut-off read from the data, not from the text of the source: active = normalized growth mostly below about 0.91 (no sharp cut-off); inconclusive = no clear call, values can overlap the other calls; inactive = mostly above about 0.92. This is one part of the list.

Assay: chemical genetic growth profiling, strain panel (AID 1159580);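 note: tested at 20 µM; growth read once vehicle control cultures reached saturation at 30 °C; 1 = growth at the plate median or of vehicle wells; lower values mean less growth of the strain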
Details: S. cerevisiae deletion strains, growth OD

Measured: normalized growth

COc1cc2ccc(=O)oc2c2ccoc12
inactive: locus YAL021C, strain ccr4, stronger effect = lower value 0.941 | locus YAL030W, strain snc1, stronger effect = lower value 0.982 | locus YBL061C, strain skt5, stronger effect = lower value 0.999 | locus YBR021W, strain FUR4, stronger effect = lower value 1.04 | locus YBR023C, strain chs3, stronger effect = lower value 0.932 | locus YBR171W, strain sec66, stronger effect = lower value 0.984 | locus YBR229C, strain ROT2, stronger effect = lower value 0.998 | locus YBR279W, strain paf1, stronger effect = lower value 0.99 | locus YCL029C, strain bik1, stronger effect = lower value 0.982 | locus YCR088W, strain abp1, stronger effect = lower value 1.01 | locus YDL005C, strain med2, stronger effect = lower value 0.994 | locus YDL035C, strain GPR1, stronger effect = lower value 0.971 | locus YDL040C, strain nat1, stronger effect = lower value 1 | locus YDL074C, strain BRE1, stronger effect = lower value 0.85 | locus YDL101C, strain DUN1, stronger effect = lower value 0.94 | locus YDL134C, strain PPH21, stronger effect = lower value 0.964 | locus YDL185W, strain tfp1, stronger effect = lower value 0.937 | locus YDL192W, strain arf1, stronger effect = lower value 0.955 | locus YDR001C, strain nth1, stronger effect = lower value 0.994 | locus YDR069C, strain doa4, stronger effect = lower value 0.905 | locus YDR101C, strain arx1, stronger effect = lower value 0.985 | locus YDR137W, strain rgp1, stronger effect = lower value 1.03 | locus YDR162C, strain NBP2, stronger effect = lower value 0.974 | locus YDR318W, strain mcm21, stronger effect = lower value 0.965 | locus YDR388W, stronger effect = lower value 1 | locus YDR502C, strain sam2, stronger effect = lower value 0.958 | locus YEL037C, strain rad23, stronger effect = lower value 0.957 | locus YEL061C, strain CIN8 (second series), stronger effect = lower value 0.99 | locus YER016W, strain bim1, stronger effect = lower value 1 | locus YER110C, stronger effect = lower value 0.975 | locus YER111C, strain swi4, stronger effect = lower value 1 | locus YER155C, strain BEM2, stronger effect = lower value 1.02 | locus YER167W, strain BCK2, stronger effect = lower value 1.01 | locus YFR010W, strain ubp6, stronger effect = lower value 0.915 | locus YGL078C, strain dbp3, stronger effect = lower value 0.967 | locus YGL086W, strain mad1, stronger effect = lower value 0.969 | locus YGL167C, strain pmr1, stronger effect = lower value 0.998 | locus YGL227W, strain vid30, stronger effect = lower value 0.999 | locus YGL248W, strain PDE1, stronger effect = lower value 0.952 | locus YGR078C, strain PAC10, stronger effect = lower value 0.977 | locus YHR013C, strain ard1, stronger effect = lower value 0.953 | locus YHR030C, strain SLT2, stronger effect = lower value 1 and 0.986 | locus YHR079C, strain IRE1 (second series), stronger effect = lower value 0.961 | locus YHR079C, strain IRE1, stronger effect = lower value 1.02 | locus YHR094C, strain hxt1, stronger effect = lower value 0.996 | locus YHR129C, strain ARP1, stronger effect = lower value 1 | locus YIL066C, strain RNR3, stronger effect = lower value 1 | locus YIL073C, strain SPO22, stronger effect = lower value 0.957 | locus YIL125W, strain kgd1, stronger effect = lower value 1.01 | locus YIR030C, strain dcg1, stronger effect = lower value 0.993 | locus YJL092W, strain hpr5, stronger effect = lower value 0.973 | locus YJL095W, strain BCK1 (second series), stronger effect = lower value 0.937 | locus YJL095W, strain BCK1, stronger effect = lower value 0.906 and 0.992 | locus YJL134W, strain LCB3, stronger effect = lower value 1 | locus YJL154C, strain vps35, stronger effect = lower value 0.996 | locus YJL168C, strain set2, stronger effect = lower value 0.983 | locus YJL187C, strain SWE1 (second series), stronger effect = lower value 0.98 | locus YJR043C, strain POL32, stronger effect = lower value 0.921
active: locus YAL026C, strain drs2, stronger effect = lower value 0.859 | locus YBR009C, strain hhf1, stronger effect = lower value 0.777 | locus YBR231C, strain swc5, stronger effect = lower value 0.733 | locus YCL011C, strain gbp2, stronger effect = lower value 0.823 | locus YCL016C, strain dcc1, stronger effect = lower value 0.828 | locus YCL069W, strain vba3, stronger effect = lower value 0.915 | locus YDR159W, strain sac3, stronger effect = lower value 0.829 | locus YDR195W, strain ref2 1.3 [resistant] | locus YDR297W, strain sur2, stronger effect = lower value 0.903 | locus YDR334W, strain swr1, stronger effect = lower value 0.772 | locus YDR335W, strain msn5, stronger effect = lower value 0.896 | locus YDR392W, strain spt3, stronger effect = lower value 0.665 | locus YEL003W, strain gim4, stronger effect = lower value 0.818 | locus YER015W, strain faa2, stronger effect = lower value 0.92 | locus YER155C, strain BEM2 (second series), stronger effect = lower value 0.731 | locus YGL173C, strain kem1, stronger effect = lower value 0.862 | locus YGL240W, strain doc1, stronger effect = lower value 0.692 | locus YGL253W, strain hxk2, stronger effect = lower value 0.892 | locus YGR135W, strain pre9, stronger effect = lower value 0.893 | locus YGR252W, strain gcn5, stronger effect = lower value 0.76 | locus YHR027C, strain rpn1, stronger effect = lower value 0.881 | locus YHR142W, strain chs7, stronger effect = lower value 0.838 | locus YHR200W, strain rpn10, stronger effect = lower value 0.899 | locus YJL115W, strain asf1, stronger effect = lower value 0.883 | locus YJL129C, strain trk1, stronger effect = lower value 1.14 [resistant] | locus YJL164C, strain tpk1, stronger effect = lower value 0.902 | locus YJL166W, strain qcr8, stronger effect = lower value 0.826
